From PMC4336329 (PLoS ONE, 2015) come the findings set out here.

About 14,000 (4.5%) of roughly 310,000 compounds showed an effect of 50% or more. The effect is printed as a negative number. For the sample, strong results were picked, then their nearest neighbours and some compounds at random.
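Also: peak tail current of the secondary pulse compared with the same well before compound.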

For this assay, the target named is human ether-à-go-go-related gene (hERG) potassium channel (human, UniProt Q12809). Put plainly: primary screen, population patch clamp on CHO cells stably expressing hERG; higher = less effect of the substance.
Sequence of human ether-à-go-go-related gene (hERG) potassium channel (Q12809 whole entry, looked up): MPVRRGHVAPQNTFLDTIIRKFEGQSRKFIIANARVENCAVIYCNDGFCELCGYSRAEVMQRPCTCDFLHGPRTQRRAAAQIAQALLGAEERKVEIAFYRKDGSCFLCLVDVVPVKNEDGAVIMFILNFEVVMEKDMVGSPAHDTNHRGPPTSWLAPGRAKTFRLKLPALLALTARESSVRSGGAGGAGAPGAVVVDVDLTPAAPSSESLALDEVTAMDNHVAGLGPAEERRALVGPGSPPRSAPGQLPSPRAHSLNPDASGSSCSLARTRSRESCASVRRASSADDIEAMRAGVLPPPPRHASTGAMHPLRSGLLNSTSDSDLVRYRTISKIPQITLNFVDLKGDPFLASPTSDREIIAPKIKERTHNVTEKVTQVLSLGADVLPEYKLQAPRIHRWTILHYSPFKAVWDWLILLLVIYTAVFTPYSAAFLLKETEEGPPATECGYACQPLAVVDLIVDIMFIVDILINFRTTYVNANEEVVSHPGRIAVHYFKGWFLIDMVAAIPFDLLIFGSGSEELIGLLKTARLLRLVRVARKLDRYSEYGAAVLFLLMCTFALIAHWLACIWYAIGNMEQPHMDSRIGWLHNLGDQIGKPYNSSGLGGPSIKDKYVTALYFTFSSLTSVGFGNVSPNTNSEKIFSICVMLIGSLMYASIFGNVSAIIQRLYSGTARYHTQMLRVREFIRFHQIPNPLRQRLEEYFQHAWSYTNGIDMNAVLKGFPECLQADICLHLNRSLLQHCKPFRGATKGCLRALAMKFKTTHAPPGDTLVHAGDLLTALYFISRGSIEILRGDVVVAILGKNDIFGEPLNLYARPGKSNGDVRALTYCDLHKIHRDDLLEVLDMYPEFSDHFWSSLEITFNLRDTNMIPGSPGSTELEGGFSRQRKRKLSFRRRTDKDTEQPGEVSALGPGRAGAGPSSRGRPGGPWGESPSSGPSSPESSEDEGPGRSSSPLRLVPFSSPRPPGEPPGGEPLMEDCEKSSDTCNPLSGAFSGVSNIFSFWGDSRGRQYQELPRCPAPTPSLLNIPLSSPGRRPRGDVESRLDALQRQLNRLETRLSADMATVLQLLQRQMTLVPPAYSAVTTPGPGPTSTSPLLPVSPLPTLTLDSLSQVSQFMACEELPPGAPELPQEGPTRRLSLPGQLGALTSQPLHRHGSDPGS
Turning to `O=S(=O)(NC1=NCCCCCC1)c1cccs1`, the “hERG current change (%, negative = inhibition) at 10uM” value is reported as 3.19%.

With `COCCn1c(SCC(=O)Nc2ccc(S(N)(=O)=O)cc2)nc2ccccc21`, the “hERG current change (%, negative = inhibition) at 10uM” value came to -32.1%. On to `O=C(O)CCCCC1SCC2NC(=O)NC21` (stereo not drawn), for which the “hERG current change (%, negative = inhibition) at 10uM” value is 3.46%. As to `CN(CCCC(=O)NCc1ccccc1)S(=O)(=O)c1ccc([N+](=O)[O-])cc1`, the “hERG current change (%, negative = inhibition) at 10uM” value was -65.6%. Take `O=C(Nc1ccc(-c2csc(-c3ccccc3)n2)cc1)c1ccccc1`: the “hERG current change (%, negative = inhibition) at 10uM” value is reported as 16.9%. The result for `O=C1C2CCCN2C(=O)N1CCCN1CCN(c2cccc(Cl)c2)CC1` (stereo not drawn) reads -2.8%; that for `C=CC[N+]1(C)CC[C@]23c4c5ccc(O)c4O[C@H]2C(=O)CC[C@@]3(O)[C@H]1C5.[I-]` (stereo partly drawn), 17.8%; that for `Cn1cnnc1Sc1cc(N2CCNCC2)ccc1[N+](=O)[O-]`, 7.66%.

As to `O=C(c1ccccc1)N1CCN(c2ccc(NCc3ccc4c(c3)OCO4)cc2)CC1`, the “hERG current change (%, negative = inhibition) at 10uM” value turned out to be -12.2%.

`O=C(Nc1c2c(nn1-c1ccc([N+](=O)[O-])cc1)CS(=O)(=O)C2)c1ccco1`: the “hERG current change (%, negative = inhibition) at 10uM” value is on record as -64.7%. Consider `O=C(NCCc1ccc(F)cc1)NC12CC3CC(CC(C3)C1)C2`, for which the “hERG current change (%, negative = inhibition) at 10uM” value is -13.4%.

As for `COc1cc(CN2CCN(Cc3ccc(C)cc3)CC2)c([N+](=O)[O-])cc1OC.O=C(O)C(=O)O`, the “hERG current change (%, negative = inhibition) at 10uM” value is on record as -77.2%.

Regarding `Cc1ccc(/C=N/n2c(C)nc3ccccc3c2=O)o1`, the “hERG current change (%, negative = inhibition) at 10uM” value was 10.9%. The value for `COc1ccc(NC(=O)c2ccc(-c3ccc([N+](=O)[O-])cc3)o2)cc1` was -33.1%; that for `CCOC(=O)C1CCCN(C(c2ccccn2)c2c(C)[nH]c3ccccc23)C1` (stereo not drawn) was -54.3%. On to `COc1ccc(CNC(=O)C2(CC3CC(c4ccccc4)=NO3)CCN(C(=O)C3CCCC3)CC2)cc1` (stereo not drawn), for which the “hERG current change (%, negative = inhibition) at 10uM” value was -71.6%. As for `O=C(/C=C/c1cccc([N+](=O)[O-])c1)N1CCN(S(=O)(=O)c2cccs2)CC1`, the “hERG current change (%, negative = inhibition) at 10uM” value is reported as -62.2%.

In the case of `CC(NS(=O)(=O)c1ccc(Br)cc1)C(=O)NC1CCCCCC1` (stereo not drawn), the “hERG current change (%, negative = inhibition) at 10uM” value is on record as 5.35%. As to `Cc1cccc(N2CCN(C(=O)c3ccccc3SCC(=O)N3CCCC3)CC2)c1C`, the “hERG current change (%, negative = inhibition) at 10uM” value is listed as -34.7%. Turning to `Cc1ccccc1-n1ncc2c1CC(C)(C)CC2NC(=O)c1ccncc1` (stereo not drawn), the “hERG current change (%, negative = inhibition) at 10uM” value was -47.4%. As to `O=C(O)C(Nc1nc(C(F)(F)F)nc2ccccc12)c1ccccc1` (stereo not drawn), the “hERG current change (%, negative = inhibition) at 10uM” value is given as 26.2%. In the case of `O=C(O)c1ccc(Oc2ccc(C(F)(F)F)cn2)cc1`, the “hERG current change (%, negative = inhibition) at 10uM” value was 17.5%. As for `CCCCCN=CC1=C(O)CC(c2ccccc2)CC1=O` (stereo not drawn), the “hERG current change (%, negative = inhibition) at 10uM” value was found to be -6.98%.

For the molecule `C/C(=N\NC(=O)C1CC1c1ccccc1)c1ccc(C)s1` (stereo not drawn), the “hERG current change (%, negative = inhibition) at 10uM” value is recorded as -6.02%. Regarding `Cc1nnc(NC(=O)CSc2ccc3nnc(-c4ccccn4)n3n2)s1`, the “hERG current change (%, negative = inhibition) at 10uM” value was -9.79%. The result for `CCCOc1ccc(C2/C(=C(/O)c3ccccc3)C(=O)C(=O)N2CCCN(C)C)cc1OC` (stereo not drawn) reads 5.35%; that for `Cc1cc(=O)[nH]c(SCC(=O)Nc2ccc(C(=O)O)cc2)n1`, 5.37%; that for `O=C(CSc1ccc(-c2ccco2)nn1)NCc1ccccc1Cl`, -49.1%. Regarding `CCN(CC)P(=S)(c1c(C)nc2ccccn12)c1c(C)nc2ccccn12`, the “hERG current change (%, negative = inhibition) at 10uM” value was -9.33%. In the case of `CN(C(=O)c1ccccc1OCc1ccc(Cl)cc1)c1ccccc1`, the “hERG current change (%, negative = inhibition) at 10uM” value is reported as -7.03%.

For `O=C(c1ccc(-n2cncn2)c([N+](=O)[O-])c1)N1CCN(S(=O)(=O)c2c(F)cccc2F)CC1`, the “hERG current change (%, negative = inhibition) at 10uM” value was -56.8%. As to `O=C1N=C(N2CCCC2C(=O)O)S/C1=C\c1ccco1` (stereo not drawn), the “hERG current change (%, negative = inhibition) at 10uM” value amounted to 35%.

As for `CN1/C(=C\C=C\C2=[N+](C)c3ccc4ccccc4c3C2(C)C)C(C)(C)c2ccccc21.[O-][Cl+3]([O-])([O-])[O-]`, the “hERG current change (%, negative = inhibition) at 10uM” value is reported as -75.7%. `CCOP(=O)(OCC)C(NC(=O)c1ccc(OC)c(OC)c1)c1ccccc1` (stereo not drawn): the “hERG current change (%, negative = inhibition) at 10uM” value is 9.71%. `COc1ccc(CCN(Cc2cccs2)S(=O)(=O)c2ccc(-n3cnnn3)c(OC)c2)cc1OC`: the “hERG current change (%, negative = inhibition) at 10uM” value is on record as 10.4%.

As to `Cc1cc(C)cc(NC(=O)c2cnn(-c3ccccc3)c2C2CCNCC2)c1.Cl`, the “hERG current change (%, negative = inhibition) at 10uM” value is -19.7%.

With `Cc1sc2nc(SCc3ccc(C(=O)O)cc3)n(Cc3ccco3)c(=O)c2c1C`, the “hERG current change (%, negative = inhibition) at 10uM” value is reported as -59.2%. Take `CC(C)(C)c1ccc(/C=C(\c2nc3ccccc3[nH]2)S(=O)(=O)c2ccccc2)cc1`: the “hERG current change (%, negative = inhibition) at 10uM” value is 0.84%. Regarding `CCOc1cccc(-c2c(C(=O)N/N=C/c3ccncc3)nnn2-c2nonc2N)c1`, the “hERG current change (%, negative = inhibition) at 10uM” value turned out to be -9.65%. The result for `C/C(=N\NC(=S)Nc1cccc(C)c1)c1ccco1` reads -6.35%; that for `Clc1ccc(-c2cnc3n2CCCCC3)cc1`, -46.4%; that for `Cc1ccc(-c2cc(C(=O)NC3CCN(Cc4ccccc4)CC3)c3ccccc3n2)cc1`, 7.42%. `O=C(N/N=C/c1ccco1)C1CCCC1`: the “hERG current change (%, negative = inhibition) at 10uM” value came to 22.1%. The value for `O=C(Nc1ccc(Cl)c(Cl)c1)N(CCCN1CCOCC1)Cc1cccs1` was -78%; that for `Cc1c(NS(=O)(=O)c2ccc(Cl)c(C(=O)OC(C)C(=O)N3CCOCC3)c2)c(=O)n(-c2ccccc2)n1C` (stereo not drawn) was 5.07%.

Regarding `N#C/C(=C\c1ccc(O)c(O)c1)C(=O)NCCCc1ccccc1`, the “hERG current change (%, negative = inhibition) at 10uM” value is recorded as -1.59%. Regarding `Cc1ccccc1-n1nc(C)c2cc(C(=O)NCc3cccnc3)sc21`, the “hERG current change (%, negative = inhibition) at 10uM” value is reported as -31%.

Regarding `COc1ccc(C(=O)NCc2nnc(SCC(=O)Nc3cccc(F)c3)o2)cc1`, the “hERG current change (%, negative = inhibition) at 10uM” value was found to be -1.96%.

Regarding `N=c1c(S(=O)(=O)c2ccc(Br)cc2)cc2c(=O)n3ccccc3nc2n1C1CCCCC1`, the “hERG current change (%, negative = inhibition) at 10uM” value is on record as 22.8%. Regarding `Fc1ccc(CNCCc2ccccc2F)cc1`, the “hERG current change (%, negative = inhibition) at 10uM” value is given as -2.59%. `CCN(CC)CCNc1ncnc2c1sc1nc(N3CCOCC3)c3c(c12)CCCC3`: the “hERG current change (%, negative = inhibition) at 10uM” value is on record as -32.8%.

Consider `COc1ccc(CC(=O)OCc2cc3ccc(C)cc3[nH]c2=O)cc1`, for which the “hERG current change (%, negative = inhibition) at 10uM” value amounted to 9.18%.

In the case of `CC(C)(C)NCC(O)COc1ccccc1C(=O)CCc1ccccc1.Cl` (stereo not drawn), the “hERG current change (%, negative = inhibition) at 10uM” value is -69.9%. Consider `O=C(NCCN1CCOCC1)C1CC(=O)N(c2ccc(F)c(Cl)c2)C1` (stereo not drawn), for which the “hERG current change (%, negative = inhibition) at 10uM” value came to -3.45%.
